Inconclusive results are not listed. Active and inactive are the calls of the source. Rule for the calls: active = hit-call score of the fitted dose curve at least 0.9, where 1 is the maximum; inconclusive = response in the unintended direction; inactive = score below 0.9.
Tested on: turtle Androgen Receptor (AR), gene 101947425
Assay: ATG_trAR_XSP2: Attagene TRANS-FACTORIAL Multi-Species (XSP2) HepG2 Assay for turtle Androgen Receptor (AR) (AID 2283815)
Outline: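 HepG2 cells transiently transfected with GAL4-UAS reporter units for chimeric NR-Gal4 receptors; 24 h dosing in presence of 3 nM 6-alpha-fluorotestosterone and 1.5 nM norgestrel. Reporter mRNA by RT-PCR and capillary electrophoresis, gain of signal versus DMSO.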

In the case of `CC1(C)C(C=C(Cl)Cl)C1C(=O)OC(C#N)c1cccc(Oc2ccccc2)c1` (stereo unspecified), the outcome is reported as “inactive”.

Source: PubChem BioAssay (EPA / NIEHS)
